Bioassay records as filed in PubChem.
KAT2A inh = GCN5L2 (KAT2A) acetyltransferase inhibition; GCN5L2 HAT assay, ThioGlo1 CoA-SH fluorescence; 390,000 tested, 0.21% active; Potency, µM (series often up to 58.9 µM), for inactives: at the highest dose activity change, negative = inhibition, usual class: inhibitors; AID 504327
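GCN5L2 (20nM final) in 50mM HEPES, 0.1mM EDTA pH 7.5, 0.01% Tween-20 was preincubated 15 min at room temperature with compound, then given ThioGlo1 (50uM), H3(1-25) peptide (75uM) and acetyl-CoA (70uM); CoA-thiol fluorescence (Ex340/Em540) was read at 0 and 20 min.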
TrxR1 substrate = is turned over as a substrate by rat TrxR1. O89049. purified TrxR1 substrate turnover, NADPH consumption readout. Potency, µM (top dose mostly 114 µM), inactives show top-dose activity change, negative = substrate turnover. 390,000 tested, 0.01% active. AID 588456; further: nearly all actives have a fitted effect of over 50% in size
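Rat TrxR1, dispensed at 90 nM, was prereduced with 400 uM NADPH (final) for 5 min at ~22 deg C, then incubated with compound 15 min before 400 uM selenite. A first-read NADPH fluorescence drop versus no-compound background flagged substrates.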
Sfp inh = inhibitors of Bacillus subtilis Sfp phosphopantetheinyl transferase. Biochemical Sfp PPTase activity, qHTS. Potency, µM, for the others: largest response in the series, negative = inhibition, most hits filed as inhibitors. 310,000 tested, 3.5% active. AID 1490;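 further: the enzyme is Sfp with the accession as filed and its product quenches rhodamine fluorescence; 0% = enzyme reaction without inhibitor and -100% = no enzyme wells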
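Compounds were incubated with enzyme (final 15 nM) for 15 min at room temperature before substrate addition started the reaction. Fluorescence at 525 nm excitation, 598 nm emission was recorded immediately and after 30 minutes.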
rTrxR1 inhibitor = inhibitors of rat thioredoxin reductase 1 | O89049 | recombinant rTrxR1, NADPH fluorescence consumption, selenite substrate | Potency, µM (highest dose often 114 µM), without a hit: at the highest dose activity change, negative = inhibition, actives largely listed as inhibitors | 390,000 tested, 1% active | AID 588453; further: nearly all actives have a fitted effect of over 65% in size
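Rat TrxR1 (90 nM in the dispensed reagent) was pre-reduced with 400 uM NADPH for 5 min at room temperature, then incubated with compound for 15 min. After 400 uM selenite was added, NADPH fluorescence (Ex 340/Em 450 nm) was followed for 8 min.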
VDR inhibitor = blocks the human vitamin D receptor; P11473; VDR-SRC2-3 peptide fluorescence polarization, 2 h; Potency, µM, for inactives: max response, negative = inhibition, hits mostly inhibitors; 400,000 tested, 0.93% active
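Signal is fluorescence polarization, reporting how far test compounds block the interaction of VDR with the SRC2-3 coregulator peptide after a 2 h room-temperature incubation.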
GLS inh = inhibitors of human glutaminase (GLS); O94925; GLS enzymatic activity, qHTS titration; Potency, µM (highest dose often 45.5 µM), for inactives: at the highest dose activity change, negative = inhibition, most hits filed as inhibitors; 410,000 tested, 0.21% active
Target sequence (O94925 whole entry, looked up): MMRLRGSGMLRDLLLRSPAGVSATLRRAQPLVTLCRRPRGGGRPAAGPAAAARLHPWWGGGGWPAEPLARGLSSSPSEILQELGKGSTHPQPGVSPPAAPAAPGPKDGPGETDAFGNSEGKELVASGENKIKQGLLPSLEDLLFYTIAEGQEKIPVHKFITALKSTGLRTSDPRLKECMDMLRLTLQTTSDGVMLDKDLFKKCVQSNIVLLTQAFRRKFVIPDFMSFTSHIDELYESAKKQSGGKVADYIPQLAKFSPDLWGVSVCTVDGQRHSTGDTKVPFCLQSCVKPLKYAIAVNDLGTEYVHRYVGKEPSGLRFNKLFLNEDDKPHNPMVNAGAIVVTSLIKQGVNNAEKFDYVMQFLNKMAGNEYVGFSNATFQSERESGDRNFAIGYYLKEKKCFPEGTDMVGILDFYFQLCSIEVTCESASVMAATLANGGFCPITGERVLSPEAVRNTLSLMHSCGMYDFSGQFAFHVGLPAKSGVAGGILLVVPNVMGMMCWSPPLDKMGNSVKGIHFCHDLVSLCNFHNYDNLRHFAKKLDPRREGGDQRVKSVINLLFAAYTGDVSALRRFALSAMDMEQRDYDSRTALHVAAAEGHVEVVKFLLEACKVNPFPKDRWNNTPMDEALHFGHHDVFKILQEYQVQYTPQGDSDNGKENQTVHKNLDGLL
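Enzyme dispensed in phosphate buffer (45 mM, pH 8.2, 0.02% Tween-20), compounds pinned in, then 1 mM L-glutamine solution and the glutamate oxidase–HRP–Amplex Red mix added; fluorescence read immediately and again after 30 min at room temperature.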
* = called active by the depositor; ? = inconclusive; / = no result given; [ ] = another dose, or the depositor's remark. Most compounds without a hit are left out; they make up all but 3.8% or so of the library. The call rests on the fitted dose curve; in most records, active means well fitted curve in the direction sought with a large enough effect; inconclusive means small, poorly fitted or top-dose-only effect, or another doubt; inactive means no such curve, though single readings can be large; an effect the other way counts as inactive or inconclusive. Unless noted, on the % scale 0 is the no-effect control and ±100 the full control effect; potency means the concentration at half of the fitted maximal effect.

SMILES	KAT2A inh	TrxR1 substrate	Sfp inh	rTrxR1 inhibitor	VDR inhibitor	GLS inh
O=C(OCc1nc(-c2ccccc2)oc1COC(=O)c1ccco1)c1ccco1	-18.7%	5.1%	-3.1%	3.16µM*	9.4%	-2.2%
O=C(NN1C(=O)/C(=C/C=C/c2ccco2)SC1=S)c1ccncc1	-10.3%	-7.4%	7.94µM*	12.6µM*	51.6%	7.94µM*
COC(=O)[C@H](CCSC)NC(=O)c1ccc(NC[C@@H](N)CS)cc1-c1ccccc1	-11.5%	/	?	/	10µM*	/
Cc1cc(OCCOc2cccc3cccnc23)cc(C)c1Cl	-7.4%	0.2%[57.1 µM]	?	-3.2%[57.1 µM]	-11.9%	-0.1%
C=C(C(=O)c1ccccc1)C(C)CC(=O)c1ccccc1 (stereo not drawn)	-15.5%	13.5%[11.4 µM]	-6.0%	22.4%[11.4 µM]	79.4µM*	3.9%
S=C(c1ccc(-c2ccc(Cl)cc2Cl)o1)N1CCCC1	-16.3%	-2.2%	14.1µM*	-6.3%	?	11.8%
CC(=O)Nc1ccc2c3c(cccc13)C(=O)N(c1ccccc1)C2=O	22.4µM*	665.6%	8.4%	?	4.2%	-17.4%
C[C@H](NC(=O)NCc1ccc(F)cc1)C(=O)O	-1.2%	-9.8%	22.5%	-18.3%	17.7%	0.0%
c1ccc2c(-c3nc4ccccc4[nH]3)cccc2c1	/	/	/	/	/	-1.4%
CCc1ccc(-c2nc(CS(=O)CC(=O)NC3CCCCCC3)c(C)o2)cc1 (stereo not drawn)	-14.6%	0.3%	50.1µM*	20µM*	10.8%	-6.9%
COC(=O)c1ccc(NC(=O)CN(c2ccc3c(c2)OCO3)S(C)(=O)=O)cc1	-2.6%	5.7%	-2.9%	13.9%	-9.4%	-1.4%
O=C(c1ccc(-c2ccc(Cl)cc2)o1)N1CCN(S(=O)(=O)c2cccs2)CC1	-12.2%	13.8%	/	24.2%	-26.0%	-6.4%
Cc1cccc(CNC(=O)c2sc(=O)n(Cc3c(C)cccc3C)c2C)c1	/	/	/	/	/	-7.3%
CSc1ccc(C2C(C#N)=C(N)N(c3ccccc3)C3=C2C(=O)CCC3)cc1 (stereo not drawn)	-2.0%	6.0%[57.1 µM]	-24.0%	6.3%[57.1 µM]	0.9%	17.3%
CCCCN(C)c1c(C)nc2ccc(C(=O)N3CCN(C(C)=O)CC3)cn12	/	/	/	/	/	28.0%
O=C(CSc1ccc(-c2ccco2)nn1)NCCc1ccccc1	-11.3%	2.7%	31.6µM*	17.8µM*	7.4%	-10.1%
O=C1/C(=C\c2ccc(O)cc2)SC(=S)N1c1cccnc1	1.9%	-0.3%	-28.2%	7.3%	9.9%	-9.6%
O=C(OCc1ccc([N+](=O)[O-])cc1Cl)c1cnccn1	35.8%	4.7%	3.0%	22.4µM*	3.1%	6.7%
CC(=O)Nc1ccc(NC(=O)CSc2ccc(-c3ccco3)nn2)cc1	-11.6%	20.8%	44.7µM*	?	?	16.6%
Cc1csc2nc(CSc3ccc(Cl)cc3)cn12	-3.2%	-2.8%	-6.2%	-18.7%	?	9.4%
Cc1cc2c(cc(C(=O)N3CCC(C(=O)N4CCCC4)CC3)n2Cc2c(F)cccc2Cl)o1	-7.4%	-2.3%[57.1 µM]	50.1µM*	-16.1%[57.1 µM]	-9.8%	3.6%
CCC(=O)NC(=S)NNC(=O)c1ccccc1[N+](=O)[O-]	25.1µM*	1.9%	10µM*	10.7%	-1.2%	7.6%
O=C(O)c1ccc(COc2ccc3c4c(c(=O)oc3c2)CCC4)o1	-13.5%	52.2%[57.1 µM]	-18.9%	-9.9%[57.1 µM]	12.9%	12.6µM*
Cc1ccc(C(=O)Oc2oc(-c3ccco3)nc2C=Nc2ccccc2)cc1	3.1%	/	44.7µM*	/	/	/
COC(=O)C(=Cc1ccccc1[N+](=O)[O-])C(=O)OC	-13.8%	3.0%	-14.9%	56.2µM*	?	-1.7%
SMILES	KAT2A inh	TrxR1 substrate	Sfp inh	rTrxR1 inhibitor	VDR inhibitor	GLS inh
Cc1csc(NC(=O)CN2C(=O)c3ccccc3C2=O)c1C(N)=O	2.1%	-0.8%	2.6%	-3.5%	-1.5%	15.5%
CCc1cc(-c2nnn(CCC3COCCO3)c2CC)cc(CC)c1-c1cn(Cc2ccc3ccccc3c2)nn1 (stereo not drawn)	/	/	/	/	/	-1.2%
COc1ccc(-n2cnnc2SCC(=O)Nc2cc(S(=O)(=O)N3CCCCC3)ccc2C)cc1	-2.9%	1.2%	6.0%	20.8%	-4.6%	1.9%
Cn1cnnc1SCC(=O)Nc1sc2c(c1C#N)CCCCC2	-0.5%	5.4%	50.1µM*	5.3%	-0.1%	12.8%
COc1cccc(OCc2cc(/C=N/NC(=O)c3ccn[nH]3)ccc2OC)c1	-16.9%	11.2%[57.1 µM]	7.4%	3.6%	1.4%	-4.1%
CC(=O)NCc1ccc(C(=O)CSc2nnc(-c3ccncc3)n2Cc2ccccc2)o1	-10.7%	-1.3%	?	15.8µM*	-1.3%	-19.2%
Cc1ccc(C(=O)NCCCNc2ccccc2[N+](=O)[O-])cc1	-3.1%	-8.7%	8.7%	-7.6%	-3.3%	-4.2%
COC(=O)N1C(=O)[C@](c2ccccc2)(C2CCCC2)N1C(=O)OC	3.2%	13.0%[57.1 µM]	7.3%	?	?	0.8%
COC(=O)c1c(NC(=O)CC2Nc3cc(C)c(C)cc3NC2=O)sc(C)c1C (stereo not drawn)	1.4%	-5.9%	56.2µM*	-9.5%	-17.2%	-4.2%
O=C(/C=C\c1ccc(-c2ccccc2)o1)c1ccccc1	-0.1%	-7.0%	11.2µM*	10µM*	-13.8%	2.7%
Cc1c(CC(=O)NCCCO)c(=O)oc2cc3c(cc12)CCC(C)(C)O3	-2.0%	383.9%	15.7%	56.2µM*	-8.9%	-11.3%
CCOC(=O)C1=C(CSc2nc3c(cc2C#N)CCC3)OC(N)=C(C#N)C1c1ccccc1 (stereo not drawn)	-5.6%	11.0%	20µM*	?	8.8%	6.1%
O=C(CSc1ccc(-c2ccc(F)cc2)nn1)NCc1ccco1	-5.2%	-4.2%	13.1%	-4.6%	27.2%	-2.9%
CC(=O)SC(C[N+](=O)[O-])c1cn(C(C)=O)c2ccccc12 (stereo not drawn)	-9.8%	2.3%	10µM*	17.8µM*	44.7µM*	?
CCOC(=O)c1ccc(-n2c(CN3CCN(CC)CC3)nc3ccc([N+](=O)[O-])cc3c2=O)cc1	-5.9%	5.9%	-6.1%	-11.0%	10.9%	-23.9%
O=C1Nc2ccc(Br)cc2/C1=C/C1CC=CCC1 (stereo not drawn)	-8.8%	-4.4%	9.5%	-4.6%	70.8µM*	7.3%
CCOC(=O)C(=Cc1ccc(Br)cc1)C(=O)OCC	-5.4%	-1.4%	?	25.1µM*	10µM*	4.6%
COCCCN1CCc2[nH]c(=S)[nH]c(=O)c2C1	-1.3%	-8.1%	50.1µM*	-22.9%	?	-14.5%
COc1ccc(S(=O)(=O)Nc2cc(-c3cn4ccccc4n3)ccc2C)cc1	-11.6%	16.9%	/	39.5%	2.3%	-0.7%
